PubChem BioAssay (NCI)
The panel holds about 83,000 compounds, 20% with a hit somewhere; the sample as a whole holds those more often.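 Negative percent growth values reflect cell death: -40 means 40% of the cells present at the start died, and -100 means all died.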 The source made the active and inactive calls. How the source made its calls: active means growth percent below 10; inactive means the rest.

Tested on: MDA-MB-468 breast
Assay: NCI-60 one-dose screen, 48 h (100 = growth as untreated, 0 = no growth, -100 = all killed)
Details: 10 µM unless noted

Row | Structure (SMILES) | growth
1 | O=S(=O)(NCCCNc1nccc(-c2c(-c3cccc(F)c3)nc3sccn23)n1)c1cccc(F)c1 | 33% (inactive)
2 | O=C1C(=O)c2c(nc3ccc(C(F)(F)F)cn23)-c2ccccc21 | -65.9% (active)
3 | COC(=O)c1c2c(c(C)[n+]([O-])c1C)C(=O)C=C(NCc1ccc(F)cc1)C2=O | -67% (active)
4 | Sc1cccc2cccnc12 | 30% (inactive)
5 | CCNC(=S)N(Cc1ccccc1)Cc1ccccc1 | 95.4% (inactive)
6 | O=C1CCC(N2C(=O)c3cccc(NCCCC4CCN(CCNC(=O)c5cc6c(o5)C(=O)c5ccccc5C6=O)CC4)c3C2=O)C(=O)N1 (stereo not given) | -73.9% (active)
7 | O=C(Nc1ccccc1)Nc1ccccc1CNc1nc(Nc2ccc(OCCN3CCCC3)cc2)ncc1Cl | 17.7% (inactive)
8 | Cc1ccc2[nH]c(=O)c3c(c2c1)Oc1ncn2nc(-c4ccco4)nc2c1C3c1ccc(Cl)cc1 (stereo not given) | 96.4% (inactive)
9 | CC1(C)[C@@H](O)CC[C@]2(C)[C@H]3CC[C@@H]4[C@H]5[C@H](C(=O)/C=C\c6ccc([N+](=O)[O-])cc6)CC[C@]5(O)CC[C@@]4(C)[C@]3(C)CC[C@@H]12 | 36.2% (inactive)
10 | CC[C@@](C)(NC(=O)C(C)(C)NC(=O)[C@@H](NC(=O)[C@@H]1CCCN1C(=O)C(C)(C)NC(=O)[C@H](CC(C)C)NC(=O)CNC(=O)C(C)(C)NC(=O)[C@@H](NC(=O)C(C)(C)NC(=O)[C@H](CCC(N)=O)NC(=O)[C@H](C)NC(=O)C(C)(C)NC(=O)[C@H](C)NC(=O)C(C)(C)NC(=O)[C@@H]1CCCN1C(=O)C(C)(C)NC(C)=O)C(C)C)C(C)C)C(=O)N[C@@H](CCC(N)=O)C(=O)N[C@@H](CCC(N)=O)C(=O)N[C@H](CO)Cc1ccccc1 | -3.95% [4.25 µM] (active)
